Reference: PubChem BioAssay (Tox21)
Inconclusive results are not listed. The source made the active and inactive calls. Unless noted, the call rests on the fitted dose curve; in most records, active means well fitted curve in the direction sought with a large enough effect in the repeat runs; inconclusive means weak or mixed curves; inactive means no such curve, though single readings can be large; an effect the other way counts as inactive or inconclusive. Where a SMILES comes first, the peptide text is derived from it. [ ]: non-standard residue; d: D form. pGlu = O=C1CC[C@@H](C(=O)O)N1

How the values were obtained:
[1] = qHTS assay to identify small molecule agonists of the vitamin D receptor (VDR) signaling pathway - cell viability counter screen (AID 743224); further: series mostly up to about 63 µM; on the % scale 0 is the no-effect control and ±100 the full control effect; nearly all actives have a fitted effect of over 50% in size
How it was run: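 Compounds were pin-transferred onto VDR-bla cells plated 4 h earlier; following 16 h incubation at 37C, cell viability was quantified by CellTiter-Glo luminescence after 30 min at room temperature.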

[2] = qHTS assay to identify small molecule antagonists of the vitamin D receptor (VDR) signaling pathway - cell viability counter screen (AID 743225); further: on the % scale 0 is the no-effect control and ±100 the full control effect; nearly all actives have a fitted effect of over 50% in size
How it was run: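 In this counter screen, VDR-bla HEK 293T cells receive test compound plus 3 nM final calcitriol for 16 h at 37C. Room-temperature steps of 2 h with the beta-lactamase substrate, then 30 min with CellTiter-Glo, precede the luminescence read.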

[3] = qHTS assay to identify small molecule agonists of the NFkB signaling pathway - cell viability counter screen (AID 1159515; calls by dose curve; further: series mostly up to about 61 µM; on the % scale 0 is the no-effect control and ±100 the full control effect; nearly all actives have a fitted effect of over 55% in size)
How it was run: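 Parallel cytotoxicity counter screen in ME-180 cells carrying an NFkB-response-element beta-lactamase reporter, 2,000 cells/well. Compound exposure lasted 5 hr at 37 C, 5% CO2. Cell viability was quantified by CellTiter-Glo luminescence.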

[4] = qHTS assay to identify small molecule agonists of the endoplasmic reticulum stress response signaling pathway (AID 1159516; active means well fitted activation curve with a large enough effect in the signal ratio in the repeat runs, not every such curve was filed as active; the % refers to the signal ratio; further: on the % scale 0 is the no-effect control and ±100 the full control effect)
How it was run: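 Using a HeLa line with an ESRE-driven beta-lactamase gene, agonist activity was measured by FRET substrate fluorescence (460 and 530 nm emission) after cells were treated with compounds for 5 hr at 37 C and 5% CO2.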

[5] = qHTS assay to identify small molecule agonists of the endoplasmic reticulum stress response signaling pathway - cell viability counter screen (AID 1159517; calls by dose curve;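 further: HeLa cells carrying an ER stress response element beta-lactamase reporter; series mostly up to about 61 µM; on the % scale 0 is the no-effect control and ±100 the full control effect; nearly all actives have a fitted effect of over 50% in size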)
How it was run: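 Cpd-treated ESRE-bla HeLa (5 hr, 37 C) → LiveBLAzer 2 hr RT → CellTiter-Glo 30 min RT → luminescence.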

[6] = qHTS assay to identify small molecule antagonists of the retinoid-related orphan receptor gamma (ROR-gamma) signaling pathway - cell viability counter screen (AID 1159520); further: on the % scale 0 is the no-effect control and ±100 the full control effect; nearly all actives have a fitted effect of over 50% in size
How it was run: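 Tet-on ROR gamma CHO cells (1,000/well) were plated 4 hr, given compounds in DMSO for 2 hr at 37 C, then induced with 1 uM final doxycycline for 16 hr. Viability was read as ATP by CellTiter-Glo luminescence after 30 min.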

[7] = target: Nuclear receptor ROR-gamma (Homo sapiens) (UniProt P51449); assay: qHTS assay to identify small molecule antagonists of the retinoid-related orphan receptor gamma (ROR-gamma) signaling pathway (AID 1159521)
How it was run: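 Screening format: cell-based luciferase reporter in CHO cells with doxycycline-inducible RORγ. Compound pre-exposure lasts 2 h, doxycycline is 1 uM final, induction runs 16 h at 37 C, and ONE-Glo luminescence is read.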

[8] = qHTS assay to identify small molecule agonists of the AP-1 signaling pathway - cell viability counter screen (AID 1159525; calls by dose curve; further: nearly all actives have a fitted effect of over 55% in size)
How it was run: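 Each titration point was normalised to DMSO and tetra n-octyl ammonium bromide controls. The read was Cell Titer Glo luminescence after 30 min at RT, following 5 h compound exposure of ME-180 AP-1-bla cells at 37 °C.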

[9] = qHTS assay to identify small molecule agonists of the AP-1 signaling pathway (AID 1159526; calls by dose curve; further: on the % scale 0 is the no-effect control and ±100 the full control effect)
[10] = target: Retinoic acid receptor RXR-alpha (Homo sapiens) (UniProt P19793); assay: qHTS assay to identify small molecule agonists of the RXR signaling pathway (AID 1159527; calls by dose curve; further: on the % scale 0 is the no-effect control and ±100 the full control effect; nearly all actives have a fitted effect of over 35% in size)
How it was run: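 Fluorescence ratio readout (460 vs 530 nm) from GeneBLAzer RXR-alpha HEK 293T cells after 16 hr compound treatment; cells seeded 5 hr beforehand in low-serum, charcoal-stripped medium.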

[11] = qHTS assay to identify small molecule agonists of the RXR signaling pathway - cell viability counter screen (AID 1159529)
How it was run: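 Viability read-out for the RXR-alpha agonist qHTS: luminescent CellTiter-Glo signal after 30 min at RT. HEK 293T bla reporter cells, 2% charcoal-stripped FBS, 16 hr compound incubation; tetraoctyl ammonium bromide as cytotoxic control.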

[12] = qHTS assay to identify small molecule antagonists of the retinoid acid receptor (RAR) signaling pathway - cell viability counter screen (AID 1159551); further: on the % scale 0 is the no-effect control and ±100 the full control effect; nearly all actives have a fitted effect of over 35% in size
How it was run: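 ATP-based viability, C3RL4 cells, 6 h at 37 C with 1 uM final retinol co-added after compound; luminescence read 30 min post CellTiter-Glo, RT.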

[13] = qHTS assay to identify small molecule antagonists of the retinoic acid receptor (RAR) signaling pathway (AID 1159552)
How it was run: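 Using a RARE-driven luciferase construct in C3RL4 cells, retinol at 1 uM final provided the agonist stimulus while compounds were co-applied. After 6 hours at 37 C, luminescence was recorded to flag inhibitors of retinol signaling.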

[14] = qHTS assay to identify small molecule agonists of the retinoic acid receptor (RAR) signaling pathway (AID 1159553); further: on the % scale 0 is the no-effect control and ±100 the full control effect
How it was run: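 Quantitative high-throughput format: the Tox21 10K library was tested on C3RL4 RARE-luciferase cells for 6 hr at 37 C and 5% CO2, with luminescence measured after a 30 min room-temperature reagent step.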

Chain of Retinoic acid receptor RXR-alpha (Homo sapiens) (P19793 whole entry, looked up): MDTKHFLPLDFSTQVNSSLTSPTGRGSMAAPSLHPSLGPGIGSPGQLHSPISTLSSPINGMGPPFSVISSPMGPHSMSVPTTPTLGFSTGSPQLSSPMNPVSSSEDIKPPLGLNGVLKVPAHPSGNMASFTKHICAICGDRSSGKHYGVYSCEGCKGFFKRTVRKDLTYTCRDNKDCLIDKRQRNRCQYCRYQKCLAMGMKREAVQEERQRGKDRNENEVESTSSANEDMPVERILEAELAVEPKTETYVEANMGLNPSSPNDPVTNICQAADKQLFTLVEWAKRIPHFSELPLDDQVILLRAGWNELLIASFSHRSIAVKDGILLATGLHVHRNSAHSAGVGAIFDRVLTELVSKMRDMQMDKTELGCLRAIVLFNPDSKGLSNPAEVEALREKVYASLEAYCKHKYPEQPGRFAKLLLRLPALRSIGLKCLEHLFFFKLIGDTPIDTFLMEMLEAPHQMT

CC1OC1C1CCC2(C)OC2C1 (stereo unspecified)
inactive: outcome [1] | outcome [2] | outcome [3] | outcome [4] | outcome [5] | outcome [6] | Potency [7] | outcome [8] | outcome [9] | Potency [10] | Potency [11] | outcome [12] | Potency [13]

Cc1c(N)c(=O)n(-c2ccccc2)n1C
inactive: outcome [1] | outcome [2] | outcome [3] | outcome [4] | outcome [5] | outcome [6] | Potency [7] | outcome [8] | outcome [9] | Potency [10] | Potency [11] | outcome [12] | Potency [13] | Potency [14]

CCNC(=O)[C@@H]1CCCN1C(=O)[C@H](CCCN=C(N)N)NC(=O)[C@H](CC(C)C)NC(=O)CNC(=O)[C@H](Cc1ccc(O)cc1)NC(=O)[C@H](CO)NC(=O)[C@H](Cc1c[nH]c2ccccc12)NC(=O)[C@H](Cc1cnc[nH]1)NC(=O)[C@@H]1CCC(=O)N1 ([pGlu]HWSYGLRP-NHEt)
inactive: outcome [1] | outcome [2] | outcome [3] | outcome [4] | outcome [5] | outcome [6] | Potency [7] | outcome [8] | outcome [9] | Potency [10] | Potency [11] | outcome [12] | Potency [13]

O=C(O)CC(C(=O)O)S(=O)(=O)O (stereo unspecified)
inactive: outcome [2] | outcome [3] | outcome [4] | outcome [5] | outcome [6] | Potency [7] | outcome [8] | outcome [9] | Potency [10] | Potency [11] | outcome [12] | Potency [13]

Cc1ccc(-c2ccccc2C#N)cc1
inactive: outcome [1] | outcome [2] | outcome [3] | outcome [4] | outcome [5] | outcome [6] | Potency [7] | outcome [8] | outcome [9] | Potency [10] | Potency [11] | outcome [12] | Potency [13]

NC(N)=NCCN1CCCCCCC1
inactive: activity change, negative = cytotoxicity [1] -13.4% [at 0.55 µM] | viability change, negative = cytotoxic [2] -3.67% [at 0.628 µM] | activity, negative = cytotoxic [3] -1.12% [at 0.628 µM] | activation [4] 2.69% [at 0.628 µM] | activity change, negative = cytotoxicity [5] -3.02% [at 0.628 µM] | activity, negative = cytotoxicity [6] 6.85% [at 0.349 µM] | activity change, negative = inhibition [7] 36.3% [at 0.35 µM] | viability change, negative = cytotoxic [8] 8.04% [at 0.29 µM] | activation [9] -7.76% [at 0.29 µM] | activation [10] 1.89% [at 0.29 µM] | activity change, negative = cytotoxicity [11] -2.51% [at 0.29 µM] | activity change, negative = cytotoxicity [12] -0.855% [at 0.349 µM] | activity, negative = inhibition [13] 16.3% [at 0.349 µM] | activation [14] 0.885% [at 0.756 µM]

CCCCOCCOC(=O)COc1cc(Cl)c(Cl)cc1Cl
inactive: outcome [2] | outcome [3] | outcome [4] | outcome [5] | outcome [6] | Potency [7] | outcome [8] | outcome [9] | Potency [10] | Potency [11] | outcome [12] | Potency [13]

COc1cc2c(cc1OC)-c1cc3ccc(OC)c(OC)c3c[n+]1CC2
inactive: outcome [3] | outcome [4] | outcome [5] | outcome [6] | Potency [7] | outcome [8] | outcome [9] | Potency [10] | Potency [11] | outcome [12]

CC(C)(C)c1ccc(-c2ccc(C(C)(C)C)cc2)cc1
inactive: outcome [1] | outcome [2] | outcome [3] | outcome [4] | outcome [5] | outcome [6] | Potency [7] | outcome [8] | outcome [9] | Potency [10] | Potency [11] | outcome [12] | Potency [13]

C[C@H]1[C@H](NC(=O)/C(=N/OC(C)(C)C(=O)O)c2csc(N)n2)C(=O)N1S(=O)(=O)O (stereo in doubt)
inactive: outcome [3] | outcome [4] | outcome [5] | outcome [6] | Potency [7] | outcome [8] | outcome [9] | Potency [10] | Potency [11] | outcome [12] | Potency [13] | Potency [14]
